Pf Dd2 growth: inhibitors of Plasmodium falciparum Dd2 growth | P. falciparum Dd2 growth, SYBR Green, 72 h | Potency, µM (series often up to 28.9 µM), for the others: at the highest dose activity, negative = inhibition, most hits filed as inhibitors | 4.3% of 120,000 active; active = well fitted inhibition curve with a large enough effect;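 note: plate controls were DMSO vehicle for no effect and reference drug for full effect; nearly all actives have a fitted effect of over 65% in size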
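Infected erythrocytes (Dd2, 0.3% parasitemia, 2.5% hematocrit final) are added to compound in RPMI-1640/Albumax II medium, grown 72 h at 37C in low oxygen, then lysed with saponin/Triton-X containing SYBR Green and read by fluorescence.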
* hit, by the source's call; i = inactive; [ ] = dose if it differs, or a comment. The entries come from a sample that favours hits as a whole. Potency is the fitted concentration of half-maximal effect.

SMILES	Pf Dd2 growth
COCCN1C(=O)c2ccccc2C(C(=O)NCc2ccco2)C12CCCCC2 (stereo not given)	0.0%
O=C(NCc1cc(-c2ccccn2)no1)[C@H]1CNC[C@@H](C(=O)N2CCOCC2)C1	7.7%
Cc1ccccc1-n1nc(C)c([C@H]2C=C[C@@H](OC(=O)N[C@H](C)c3ccccc3)C2)c1C	-8.1%[44.1 µM]
CN(CC1CCOC1)C(=O)Nc1cc(F)cc(F)c1 (stereo not given)	-10.5%
Cc1ccc(C(=O)N2CCc3nc(-c4ccccc4)nc(-c4ccc(Cl)cc4)c3C2)cc1	10µM*
O=C1c2cnc(-c3ccc(Oc4ccccc4)cc3)nc2OCCN1CC1CC1	2.82µM*
CC(C)NC(=O)N1CCC2(CC1)C(=O)NCN2C(=O)Cc1ccc(O)cc1	-1.5%
COc1ccc(-c2nc(C)nc3c2CCN(CCC(C)C)CC3)cc1	-15.1%
Cc1cccc(CC(=O)N2CCC(Nc3cccn4ncnc34)CC2)c1	11.2µM*
COc1ccc(-c2ccc(NS(=O)(=O)c3ccc(F)c(C(F)(F)F)c3)cc2)nn1	0.4%
C/C(=C\c1ccccc1)CN1CCCCC12Cc1ccccc1CNC2=O (stereo not given)	-14.8%
Cc1cccc(-n2ncc(C(=O)N3CCN(c4ccc(C)cc4C)CC3)c2C2CCN(C(=O)OC(C)(C)C)CC2)c1	-25.4%
CC(=O)Nc1ccc(-c2c(-c3cccc(C)c3)nn(-c3ccc(F)cc3)c2OC(C)=O)cc1	-17.0%
C[C@@H]1C(=O)O[C@H]2[C@H]1CC[C@@]1(C)Cc3sc(NC(=O)c4ccc(F)c(Cl)c4)nc3[C@@H](C)[C@H]21	11.2µM*
O=C(CN1CCCC1=O)NCc1ccccc1C(F)(F)F	88.5%
O=C(NCC(F)(F)F)C1CN(Cc2ccccc2)C(=O)N1 (stereo not given)	4.3%[44.1 µM]
COc1ccc(-n2nc(C)c([C@@H]3C=C[C@@H](NCc4ccccc4)C3)c2C)cc1	2.82µM*
CCn1nc(C)c(-c2cc(C(=O)N3CCC(CCOc4ccccc4)C3)no2)c1C (stereo not given)	i
Cc1c(Cl)cccc1NC(c1ccc(F)cc1)c1nnc(-c2ccccc2)o1 (stereo not given)	i
COc1ccc(NC(=O)Cn2c(=O)n(Cc3nc(C)no3)c(=O)c3cc4c(cc32)OCO4)cc1OC	-7.8%
COc1cc(=O)n2c(c1C(=O)Nc1ccc3c(c1)OCCO3)CCCC2	i
CCOc1ccc(C2c3c(oc4cc(C)c(C)cc4c3=O)C(=O)N2c2ccccn2)cc1 (stereo not given)	-7.5%
CCOC(=O)CNC(=O)c1ccc(CN2C(=O)NC3(CCS(=O)(=O)CC3)C2=O)cc1	i
CN1CCCC2(Cc3ccccc3CN(C(=O)c3ccccc3)C2)C1 (stereo not given)	-14.5%
Cc1ccc(CNC(=O)C2CCc3nc(N4CCN(C(=O)C(C)C)CC4)sc3C2)o1 (stereo not given)	7.94µM*
SMILES	Pf Dd2 growth
O=C(NCc1cccnc1Oc1ccccc1)c1ccccn1	1.4%
CCOc1ccccc1C1NC(=O)N(CC(=O)NCc2ccc(OC)cc2)C2=C1C(=O)OC2 (stereo not given)	i
COc1ccc(CN2CCC[C@H]2c2nc(-c3ccc(-n4ccnc4)nc3)no2)c(OC)c1OC	10µM*
COC(=O)CNC(=O)c1cc(-c2ccc(Cl)nc2)nc2c1cnn2C	4.9%
O=C(NCC1CC1)c1nc2c(o1)CCN(Cc1cccc(O)c1)CC2	i
Cn1nc(-c2ccc(C(=O)Nc3cccc(C(F)(F)F)c3)cc2)c2ccccc2c1=O	2.7%
CCc1nc2c(c(-c3ccc(Cl)cc3)n1)CN(Cc1ccc(C)cc1)CC2	-17.3%
O=C(NCCC1CCN(C(=O)Nc2ccc(F)cc2F)CC1)c1cc(F)ccc1F	-23.6%
O=C(c1ccc(Cl)cc1)N1CC2(CCN(Cc3cccnc3)CC2)Cc2ccccc21	-26.5%
CCc1ccc(C(=O)N2CCC(c3nc(-c4ccc(S(=O)(=O)N5CCCC5)cc4)no3)CC2)cc1	-21.8%
CCC(=O)N1Cc2ccccc2CC2(CCCCN2Cc2ccccn2)C1 (stereo not given)	-19.4%
COc1ccccc1Nc1sc(C(=O)c2ccc(C)cc2C)c(N)c1S(=O)(=O)c1ccccc1	-15.3%
CN1C(=O)COC[C@@H]1[C@H](O)c1ccc(NC(=O)c2ccc(C#N)cc2)cc1	i
O=c1cc(-c2ccccc2)nc(SCc2nc(-c3ccc(Cl)cc3)no2)[nH]1	19.6%
Cc1ccc(C(=O)N2CCC(CCC(=O)NC3CCCCCC3)CC2)cc1	-4.9%
Cc1c(C(=O)Nc2cc(F)ccc2F)sc2nc(-c3ccc(F)cc3)cn12	i
COc1cccc(-c2cn3c(n2)sc2cc(C(=O)NCCC4=CCCCC4)ccc23)c1	i
Cc1ccccc1NC(=O)CN1C(=O)NC2(CCC(C(C)(C)C)CC2)C1=O (stereo not given)	-26.2%
Cc1ccccc1CC(=O)N1CCN(C2CCN(CCC(C)C)C2=O)CC1 (stereo not given)	i
Cc1ccccc1C(=O)NC1CCN(c2cc(-c3ccc(Cl)cc3)[nH]n2)C1 (stereo not given)	i
COc1cc(NC(=O)O[C@@H]2CC[C@]3(C)C(CC[C@@H](O)[C@H]3CC(=O)N3CCCCC3)[C@]2(C)CO)cc(OC)c1OC (stereo not given in full)	5.01µM*
Cc1cnc(CC2CCN(C(=O)Nc3ccccc3)C2)n1CC1CC1 (stereo not given)	i
O=C(Nc1ccc2ncnc(N3CCCCC3)c2c1)c1ccsc1	i
COc1ccc(-c2noc([C@@H](C)NC(=O)c3cc(C)n(C)n3)c2C(=O)O)cc1	-17.6%[44.1 µM]
CCN1C(=O)CCN(C(=O)CCC2CCCC2)CC12CCOCC2	-13.0%
SMILES	Pf Dd2 growth
O=C(NCc1nnc2cc(-c3nc(C4CC4)no3)ccn12)c1ccccc1Cl	-5.3%
Cn1c(=O)c(C(=O)NC2CCOC3(CCOCC3)C2)nc2ccccc21 (stereo not given)	-3.9%
Cc1cc(/C=C(\C#N)C(=O)Nc2ccccc2)c(C)n1-c1ccc(F)cc1	-14.6%
Cc1cn2nc(C(=O)N3CCC(NC(=O)c4cccc(F)c4)CC3)cc2c(=O)[nH]1	-1.1%
CCc1cccc(C)c1Nc1c(-c2ccc(F)cc2)nc2sccn12	-26.7%
COCCCNC(=O)C(NC(=O)c1ccccc1C)C1CCN(C(=O)c2cccs2)CC1 (stereo not given)	-21.5%
CC(C)NC(=O)c1ccccc1OCC1CCCN(CC2=Cc3ccccc3OC2)C1 (stereo not given)	-21.2%
Cc1c(C(=O)N2CCCCC2)c(S(=O)(=O)NCc2ccc(N(C)C)cc2)c(C)n1C	-17.0%
Cc1ccc(CNC(=O)CC2=C3CCCCC3N(C(C)C)C2=O)o1 (stereo not given)	-28.0%
OC1(CN2CCCCC2)CCN(Cc2ccc(F)c(Cl)c2)C1 (stereo not given)	8.91µM*
O=C(Nc1ccc2oc(-c3ccccc3F)nc2c1)c1ccccc1Cl	3.98µM*
Cc1ccccc1CNC(=O)c1ccc2c(c1)N(Cc1ccccc1)CCS2	4.5%
CN(Cc1ccccc1)C(=O)[C@H]1O[C@H](CCN2CCN(Cc3ccccc3)CC2)CC[C@@H]1O	4.47µM*
Cc1ccc(CN2CCSc3ccc(C(=O)Nc4ccc(Cl)cc4)cc32)cc1	7.94µM*
COC(=O)[C@]1(C)N[C@H](c2cccnc2N2CCOCC2)[C@@H]2C(=O)N(C)C(=O)[C@@H]21	11.1%
CCCN1CCN(C(=O)CN2CC3CC(C2)[C@H]2CCCC(=O)N2C3)CC1 (stereo not given in full)	-18.3%
COC(=O)CNC(=O)C1CN(c2ccc(OC)cc2)C(=O)N1 (stereo not given)	i
